# Assay outcomes: PubChem, National Center for Advancing Translational Sciences (NCATS)
# Hits are enriched below; roughly 2.8% of the tested compounds scored in any of these assays.
# KDM5B inhibitor – Primary screen for KDM5B Histone Demethylases FDH-coupled qHTS | AID 1347165, 2019 | Potency, µM (doses to about 57.7 µM), most hits filed as inhibitors | 2.6% of 220,000 active | Lysine-specific demethylase 5B (Homo sapiens), Q9UGL1 | KDM5B demethylase, FDH-coupled NADH fluorescence (FDH is formaldehyde dehydrogenase); further: potency means the concentration at half of the fitted maximal effect; 0% is about no effect; nearly all actives have a fitted effect of over 70% in size
# Target sequence (Q9UGL1 whole entry, looked up): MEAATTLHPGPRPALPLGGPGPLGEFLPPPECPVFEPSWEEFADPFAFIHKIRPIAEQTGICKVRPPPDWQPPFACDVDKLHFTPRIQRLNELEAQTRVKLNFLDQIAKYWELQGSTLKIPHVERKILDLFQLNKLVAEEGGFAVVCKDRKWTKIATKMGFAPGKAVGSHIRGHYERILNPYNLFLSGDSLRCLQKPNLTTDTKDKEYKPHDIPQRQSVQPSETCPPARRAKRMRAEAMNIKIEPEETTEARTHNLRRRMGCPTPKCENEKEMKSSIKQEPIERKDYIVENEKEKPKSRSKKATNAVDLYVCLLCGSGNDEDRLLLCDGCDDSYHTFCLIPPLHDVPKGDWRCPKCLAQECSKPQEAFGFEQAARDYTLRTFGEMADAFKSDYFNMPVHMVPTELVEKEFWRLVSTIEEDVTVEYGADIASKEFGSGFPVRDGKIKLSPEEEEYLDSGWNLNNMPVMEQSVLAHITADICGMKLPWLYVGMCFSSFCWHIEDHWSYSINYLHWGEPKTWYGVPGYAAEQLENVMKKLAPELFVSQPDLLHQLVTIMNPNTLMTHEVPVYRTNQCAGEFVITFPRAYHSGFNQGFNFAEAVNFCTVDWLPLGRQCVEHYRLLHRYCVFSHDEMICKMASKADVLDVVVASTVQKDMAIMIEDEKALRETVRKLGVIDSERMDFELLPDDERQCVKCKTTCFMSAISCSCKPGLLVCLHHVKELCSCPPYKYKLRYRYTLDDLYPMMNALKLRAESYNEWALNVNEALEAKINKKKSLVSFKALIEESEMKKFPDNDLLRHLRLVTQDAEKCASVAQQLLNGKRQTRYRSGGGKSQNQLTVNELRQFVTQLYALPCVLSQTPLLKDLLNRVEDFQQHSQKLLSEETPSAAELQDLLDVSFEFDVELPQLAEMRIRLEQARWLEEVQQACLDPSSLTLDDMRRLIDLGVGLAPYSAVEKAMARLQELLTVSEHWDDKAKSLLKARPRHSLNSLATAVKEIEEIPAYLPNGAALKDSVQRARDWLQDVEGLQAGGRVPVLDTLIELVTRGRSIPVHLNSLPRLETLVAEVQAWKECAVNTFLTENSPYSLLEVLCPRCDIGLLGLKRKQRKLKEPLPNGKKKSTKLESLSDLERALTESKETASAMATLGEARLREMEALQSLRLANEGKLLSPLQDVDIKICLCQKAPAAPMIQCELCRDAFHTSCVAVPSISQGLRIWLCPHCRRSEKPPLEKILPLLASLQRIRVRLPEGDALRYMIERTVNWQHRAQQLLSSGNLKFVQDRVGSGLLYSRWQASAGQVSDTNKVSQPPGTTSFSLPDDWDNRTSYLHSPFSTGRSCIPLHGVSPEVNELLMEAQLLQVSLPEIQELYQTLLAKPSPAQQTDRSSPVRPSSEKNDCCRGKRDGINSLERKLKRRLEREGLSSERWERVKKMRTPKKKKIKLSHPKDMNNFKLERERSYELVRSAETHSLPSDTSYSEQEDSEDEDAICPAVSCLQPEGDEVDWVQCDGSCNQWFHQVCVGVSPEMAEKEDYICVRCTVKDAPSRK
#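 Compound dilutions met 200 nM (final) KDM5BΔAP for 10 min at room temperature before substrate addition. The substrate mix held 12.5 µM H3K4me3 with cofactors 25 µM α-ketoglutarate and 50 µM Fe²⁺. NADH signal gain over 30 min defined activity.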
# IP6K1 inhibitor – Primary qHTS assay for small molecule inhibitors of Inositol hexaphosphate kinase 1 (IP6K1); 0.81% of 140,000 active; AID 1645851, 2021; Inositol hexakisphosphate kinase 1 (Homo sapiens), Q92551; IP6K1 kinase, ADP-Glo luminescence, 2 h; stronger effect = lower value; activity change, % (series mostly up to about 58 µM); in the data active means activity change below about -25%; further: on the % scale 0 is the no-effect control and ±100 the full control effect
#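 ADP-Glo luminescence measures ADP made by human IP6K1 during a 2 h RT reaction with ATP/IP6 (mix at 1.3 mM/130 uM); top library doses 57.5 and 19.1 uM final.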
# Active calls of the source: *; i = inactive; ? = inconclusive; / = no result given; ! = not confirmed by another sample.
SMILES,KDM5B inhibitor,IP6K1 inhibitor
CN1CC(=O)N(c2ccccc2)Cc2c1ncnc2N1CCOCC1,i,3
O=C(NCc1cccnc1)c1ccc2nccn2c1,112µM*!,5
CC1CCN(c2nc3c(-c4cccc(Br)c4)nnn3c3ccccc23)CC1,i,10
O=S(=O)(c1cccnc1)N1CCCC2(C1)Nc1cccnc1NC2=NCc1ccccc1 (centres undefined),28µM*,10
CCC(=O)N1CCN(c2nc3c(s2)CC(C(=O)NCc2ccc(C)o2)CC3)CC1 (centres undefined),25µM*,5
O=C(O)C(Cc1ccccc1)C(C(=O)O)c1ccccc1 (centres undefined),i,/
CCOC(=O)[C@@H]1CN(C(=O)OCC)[C@H]2c3ccc(OC)cc3O[C@@H]12,/,1
O=C(c1ccc(Cn2cccn2)o1)N1CCCC2(CCC(=O)N(C3CC3)C2)C1 (centres undefined),i,6
COCC(=O)N1CCN2C(=O)c3cc(-c4ccc(OC)cc4)ccc3NC(=O)[C@H]2C1,32µM*,5
CNC(=O)[C@@H](Cc1ccccc1)N1CCC[C@H]1C(=O)NCc1ccccn1,28µM*,-2
CNC(=O)c1cc(C2CC2)nc2c1c(C1CCN(C(=O)c3ccc(C(F)(F)F)cc3)CC1)nn2C,/,-7
Cc1ccc(-c2ccccc2CN2CCN(C(=O)c3ccc(Cl)nc3)CC2)cc1Cl,/,3
Nc1ncccc1CNC(=O)[C@H]1CCC[C@H](O)C1,25µM*,18
O=C(NCC1CCCCC1)C1CCc2nnc(C3CCN([S+](=O)([O-])c4ccccc4Cl)CC3)n21 (centres undefined),/,26
Cc1ccc(C(=O)N(Cc2ccco2)C2CC2)s1,i,/
O=C(Nc1ccc(Oc2ccccc2)cc1)O[C@@H]1CO[C@H]2[C@@H]1OC[C@@H]2NC(=S)Nc1cccc2ccccc12,32µM*,1
O=C1Nc2ccc(-c3ccc(Cl)cc3)cc2C(=O)N2CCN(C(=O)c3cccc(F)c3)C[C@H]12,?,1
COC(=O)CC1C(=O)NCCN1C(=O)c1n[nH]c2c1CCCC2 (centres undefined),i,-8
COc1nccnc1NC1CCN(S(=O)(=O)c2ccccc2)CC1,25µM*,2
N#Cc1cccc(C(=O)N[C@H]2[C@H](O)[C@H](O)C[C@@H]2c2ccc(N3CCOCC3)nc2)c1,?,-1
Cc1ccc(-c2nn(-c3cccc(F)c3)cc2CN(C)CCO)o1,25µM*,7
Cc1ccc(-n2nc(C)c([C@@H]3C=C[C@@H](NCc4ccc(F)cc4)C3)c2C)cc1Cl,?,-5
COc1ccc(OC)c(NC(=O)c2cc3c(N4CCSCC4)nc(C)cn3n2)c1,i,3
COCC(=O)Nc1ccc(-c2noc([C@@H]3CCCN3Cc3ncc[nH]3)n2)cn1,40µM*,6
O=C(Nc1ccc(C2(C(=O)N3CCN(c4ccccn4)CC3)CCCCC2)cc1)C1CC1,28µM*,-10
SMILES,KDM5B inhibitor,IP6K1 inhibitor
CC(C)c1ccc(/C=N/O)cc1,i,/
CCOCCNC(=O)c1cc(-c2ccccc2C(F)(F)F)nc2c1cnn2C,/,8
O=C(CNC(=O)c1cccc(-c2ccc(C(F)(F)F)cc2)c1)NCCc1ccc(F)cc1,/,0
COc1ccc(-c2ccnc3nc(-c4cccs4)nn23)c(F)c1,14µM*,2
COCCN[C@@H]1C[C@@H]2c3[nH]c4ccccc4c3C[C@@H](C(=O)OC)N2[C@H](c2cccc(OC)c2)C1,5.6µM*,-8
CC(=O)Nc1cccc(-c2ccc3c(n2)c(=O)ncn3Cc2ccccc2)c1,i,10
Cc1ccc(C(=O)N2CCC(N3C(=O)c4c(c(C)nn4-c4ccccc4)C3C)CC2)cc1 (centres undefined),/,-10
O=C(Nc1cccc(C(F)(F)F)c1)c1c(Cl)cccc1Cl,i,/
COc1ccc(-c2ccc3c(c2)C(=O)N2CCN(C(=O)COc4ccccc4)C[C@@H]2C(=O)N3)cc1,28µM*,-3
O=C1Nc2ccc(-c3ccco3)cc2C(=O)N2CCN(C(=O)NC3CCCCC3)C[C@H]12,28µM*,-15
CC(C)CCN(C)Cc1cccc(C(F)(F)F)c1,/,8
O=S1(=O)CCN2C(c3cccc(Br)c3)=CSC2=N1,i,/
COc1ccc([C@H]2C[C@@H](O)[C@@H](O)[C@@H]2NCc2cn(C)c3ccccc23)cc1,?,7
O=C(NCCNC(=O)C1CCCC1)c1cccc(-c2ccsc2)c1,/,-5
CNc1nc2c(s1)C(c1cccc(F)c1)CC(=O)N2 (centres undefined),28µM*,-67*
CC(=O)NC1(C)CCN(Cc2ccc(-c3ccc4ccccc4c3)cc2)C1 (centres undefined),?,-1
O=C(NC1CCCC1)N1CCC(Nc2cccnc2)C1 (centres undefined),?,0
Cn1ncc2c(C(=O)NCC3CC3)cc(-c3ccc(C(F)(F)F)cc3)nc21,/,-5
Cc1cccc(-c2cccc(CN3CCC(NC(=O)Cc4cccc(Cl)c4)CC3)c2)c1,/,-10
O=C(NCCC1CCN(C(=O)Nc2cccc(F)c2)CC1)c1ccccc1,i,0
O=C(NCC(F)F)C1CCN(C(=O)c2ccc(-c3cccs3)cc2)CC1,/,-4
Cc1cnc(C2CCN(Cc3ccc(F)cc3F)C2)n1Cc1ccccc1 (centres undefined),/,2
Cc1cc(C(=O)N2CCCCC2)c2c(C3CCNC3)noc2n1 (centres undefined),89µM*,1
Fc1cnc(N2CCCC(OCc3cccnc3)C2)nc1N1CCOCC1 (centres undefined),28µM*,-3
O=C(NCc1csc(-c2cnccn2)n1)C1CNCCO1 (centres undefined),?,-4
SMILES,KDM5B inhibitor,IP6K1 inhibitor
CSc1ccc(/C=C2\CCc3ccccc3C2=O)cc1,i,/
COc1cccc(C(=O)NCCNC(=O)c2ccc(-c3cccc(OC)c3)cc2)c1,/,13
Cc1cn2nc(C(=O)Nc3ccccc3C)cc2c(N2CCSCC2)n1,35µM*,-7
O=C(Cc1cccc(F)c1)NCC1COc2ncncc2C(=O)N1Cc1ccccc1 (centres undefined),28µM*,0
Cn1ncc2c(C(=O)NC3CC3)cc(-c3ccc(F)cc3)nc21,112µM*,-8
COc1ccc(CNC(=O)c2cccc(-c3ccc(OC)nn3)c2)cc1,/,8
O=C(Nc1ccc(Cl)cc1)NC1CCN(Cc2cccc(-c3cccs3)c2)CC1,/,4
Cc1cccc(-c2nc3ccc(C(=O)NCC(C)C)cc3o2)n1,/,-2
O=C1CC2CCN(C(=O)c3ccccc3)CC2CCN1 (centres undefined),28µM*,-11
CCN(CC)c1cc(CCC(=O)NCCc2cccnc2)ccn1,?,3
COc1cc(CN2CCC3(CC2)CN(c2ccncn2)CC3CO)ccc1F (centres undefined),i,20
CC(C)CCn1cnc2c1c(=O)n(Cc1ccccc1C#N)c(=O)n2Cc1ccccc1,i,/
COCCN(Cc1cnn(C)c1)C(=O)c1ccc2nc(C)cn2c1,?,-1
